# High-throughput results as filed in PubChem BioAssay.
# VLA-4 inh – inhibition in human VLA-4 binding assay, primary screen, VLA-4 allosteric modulator project, MLPCN library, flow cytometry, VLA-4 expressing cells; Integrin alpha-4 (Homo sapiens), P13612; ligand binding flow cytometry; inhibition, % (about 7 µM as worked out from the volumes in the protocol); 330,000 tested, 0.2% active; AID 2557, 2010; in the data active = inhibition above about 50%
# Rev-erbA mod – modulators of Rev-erb alpha DNA binding, primary screen, biochemical, FITC-DNA, fluorescence polarization, uHTS; Rev-erbα–FITC-DNA binding, 90 min; AID 1259318, 2017; activity, % at 10 µM; 370,000 tested, 0.79% active; Nuclear receptor subfamily 1 group D member 1 (Homo sapiens), P20393;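 active = activity above about 14%, limit read from the data; passing the limit was not always enough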;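 note: 0% = DMSO wells with 35 nM protein and 100% = DMSO wells with 750 nM protein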
# Granule exo inh – LAMP-1 surface exposure blockers, TALL-104 cells – cell-based, flow cytometry, MLPCN library, primary screen. TALL-104 LAMP-1 surface exposure; cells stimulated with thapsigargin and PMA. inhibition, % at 10 µM. 360,000 tested, 0.66% active;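 active = inhibition above about 55%, limit read from the data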
# PG9 Ab binder – binders of HIV-1 gp120 antibody PG9, primary screen, biochemical, TR-FRET | TR-FRET gp120-PG9 antibody binding | HIV-1 gp120 / PG9 antibody interaction | 360,000 tested, 0.43% active | inhibition, % at 6.7 µM | AID 624416, 2012; in the data active = inhibition above about 8.5%
# ABCB6 inh MLPCN – ABCB6 transporter inhibitors, primary screen, K562-ABCB6 cells, flow cytometry, MLPCN library. AID 602162, 2011. fluorescence ratio to DMSO, % at 10 µM. K562-ABCB6 porphyrin accumulation, 1 h; hits give low values. 360,000 tested, 0.19% active;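 active = fluorescence ratio to DMSO below 75%, the collection mean minus 3 SD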;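 note: signal is porphyrin accumulated inside mitochondria; 100% equals median channel fluorescence of DMSO control wells; lower ratio means ABCB6 inhibition with less porphyrin fluorescence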
# Target sequence (Q9NP58 whole entry, looked up): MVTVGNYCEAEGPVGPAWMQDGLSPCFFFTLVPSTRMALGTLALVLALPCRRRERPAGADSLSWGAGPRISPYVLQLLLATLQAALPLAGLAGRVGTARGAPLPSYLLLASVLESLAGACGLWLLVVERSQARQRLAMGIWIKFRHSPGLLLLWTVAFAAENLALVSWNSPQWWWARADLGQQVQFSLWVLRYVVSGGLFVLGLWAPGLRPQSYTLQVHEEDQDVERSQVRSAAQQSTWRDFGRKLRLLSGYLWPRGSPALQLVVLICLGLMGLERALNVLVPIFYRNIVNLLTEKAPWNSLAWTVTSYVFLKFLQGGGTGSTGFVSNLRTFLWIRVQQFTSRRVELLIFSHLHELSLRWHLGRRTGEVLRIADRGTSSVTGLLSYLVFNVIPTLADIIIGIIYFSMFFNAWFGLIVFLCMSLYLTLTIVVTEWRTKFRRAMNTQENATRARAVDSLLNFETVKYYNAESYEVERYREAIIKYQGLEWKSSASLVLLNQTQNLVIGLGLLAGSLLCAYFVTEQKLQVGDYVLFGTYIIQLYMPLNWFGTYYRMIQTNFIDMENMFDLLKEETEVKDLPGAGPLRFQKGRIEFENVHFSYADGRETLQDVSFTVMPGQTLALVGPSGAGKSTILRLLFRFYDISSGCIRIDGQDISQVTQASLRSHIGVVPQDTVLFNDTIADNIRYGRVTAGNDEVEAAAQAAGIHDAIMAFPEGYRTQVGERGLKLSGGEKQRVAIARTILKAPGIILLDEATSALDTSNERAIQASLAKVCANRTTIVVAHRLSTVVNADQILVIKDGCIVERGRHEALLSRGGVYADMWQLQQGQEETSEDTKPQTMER
# VLA-4 allo CP – retest of VLA-4 allosteric modulators, confirmation, cell-based, cherry-picked plates, U937, HUTS-21 LIBS antibody; shares compounds with VLA-4 inh; U937 cells, HUTS-21 LIBS mAb binding, flow cytometry; LDV ligand present at threefold Kd; inhibition, % at 6.7 µM; 1,300 tested, 2% active; in the data active = inhibition above about 40%;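 note: 0% = ligand without compound and 100% = no ligand background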
# * marks the source's active call; other numbers are inactive results; · = no result given; ! = not active in a repeat. This is a sample that favours compounds with a hit; in the whole collection about 2% have one here.
SMILES,VLA-4 inh,Rev-erbA mod,Granule exo inh,PG9 Ab binder,ABCB6 inh MLPCN,others
Cc1cc(C)cc(N2C(=O)NC(=O)/C(=C\c3cccn3-c3ccccc3)C2=O)c1,43.6,-3.5,25.9,0.8,90.0,VLA-4 allo CP=16.0
CN1C2CCC1C(C(=O)O)C(OC(=O)c1ccccc1)C2 (centres undefined),35.1,-2.5,0.4,-1.2,99.0,VLA-4 allo CP=3.3
CCc1cc(OC)c(CCN)cc1OC,·,2.7,·,-1.0,·,
CCn1nc(-c2cccs2)nc2c(=O)n(C)c(=O)nc1-2,·,·,79.1*,·,121.0,
Cc1ccc(/C=C2\C(=O)NC(=S)N(c3ccc(F)cc3)C2=O)o1,0.3,0.7,3.7,2.0,100.0,
CC[C@H](C)[C@@H]1OC(=O)[C@H](C(C)C)N(C)C(=O)[C@H](C(C)C)NC(=O)[C@@H](C)[C@@H](CCCC#CBr)OC(=O)[C@H](C(C)C)N(C)C(=O)C2CCCN2C1=O (some centres undefined),·,4.4,·,·,·,
C[CH2][Hg][S]c1ccccc1C(=O)O,35.1,-4.1,69.3*,-3.3,92.0,
CCn1nc(/C=C/c2ccccc2)nc2c(=O)n(C)c(=O)nc1-2,·,-24.0,88.0*,-8.2,118.0,
N[C@@H](Cc1c[nH]c2ccccc12)c1nnc(SCc2ccc(Cl)cc2)o1,-8.2,3.4,-6.3,0.2,71.0*,
CCN1/C(=C\C=C\C2=[N+](CC)c3ccccc3C2(C)C)C(C)(C)c2ccccc21,·,·,85.2*,·,·,
CCN(CC)c1ccc(/C=C/[N+](=O)[O-])cc1,12.5,0.7,70.9*,-10.7,120.0,
N#CC1c2ccccc2-n2nncc2CN1C(=O)c1ccc([N+](=O)[O-])o1 (centres undefined),·,0.3,·,·,·,
N=c1c2c(-c3ccccc3)c(-c3ccccc3)n(Cc3ccccc3)c2ncn1C1CCC(O)CC1 (centres undefined),·,0.4,·,·,·,
COc1cc2c(cc1OC)-c1c(OC)c(OC)cc3c1C(C2)N(C)CC3 (centres undefined),-26.1,-2.6,6.8,-9.5,110.0,
CCOc1ccc(N=Cc2c(O)n(C(C)(C)C)c(=O)[nH]c2=O)cc1,8.1,-3.2,2.3,-0.5,91.0,
COC(=O)C1C2CC[C@@H](CC1OC(=O)c1ccccc1)N2 (some centres undefined),8.3,·,1.8,·,103.0,VLA-4 allo CP=-1.4
c1ccc2c(c1)Nc1ccccc1S2,54.9*,·,-4.0,·,100.0,VLA-4 allo CP=12.6
COc1ccc2nc(-c3ccc(CN4CCC(n5nnc6ccccc65)CC4)cc3)c(-c3ccccc3)nc2c1,·,3.6,·,2.1,·,
O=C1NC(=O)N(CCc2ccc(F)cc2)C(=O)/C1=C/c1cccs1,22.9,-2.8,79.9*,-0.2,94.0,
COc1cccc(O)c1CN1CCCC(C(=O)c2ccccc2SC)C1 (centres undefined),51.3*,-4.7,-0.9,0.4,93.0,VLA-4 allo CP=-4.1
N#Cc1ccc2nc(-c3ccc(CN4CCC(n5c(=O)[nH]c6cc(Cl)ccc65)CC4)cc3)c(-c3ccccc3)nc2c1,·,6.8,·,-2.5,·,
CCOc1ccc(-c2cc(C)[n+](CCc3ccc(OC)c(OC)c3)c(-c3ccc(OCC)cc3)c2)cc1,0.3,0.3,57.0*,-0.5,85.0,
C[C@H]1[C@H](O)[C@@H](C)/C=C/C=C/CC/C=C/C=C/C=C/C=C/C(OC2O[C@H](C)[C@@H](O)[C@H](N)[C@@H]2O)CC2O[C@](O)(CC(O)C(O)CCC(O)CC(O)CC(O)CC(=O)O[C@H]1C)CC(O)C2C(=O)O (some centres undefined),·,-0.7,·,·,·,
O=C(CN1C(=O)[C@@H](Cc2ccccc2)N=C(c2ccccc2)c2ccccc21)NC1CCCCC1,·,-3.1,·,·,·,
O=C1Nc2ccccc2Sc2ccccc21,4.3,1.2,4.1,-0.4,105.0,
SMILES,VLA-4 inh,Rev-erbA mod,Granule exo inh,PG9 Ab binder,ABCB6 inh MLPCN,others
Cc1ccc(CN2CCCN(Cc3ccc(C)cc3)S2(=O)=O)cc1,3.7,2.2,0.8,2.2,100.0,
Cc1ccc(S(=O)(=O)N[C@@H](CCCCN)C(=O)CCl)cc1,52.7*,5.3,-2.1,-0.3,105.0,VLA-4 allo CP=-6.7
Oc1ccccc1-[n+]1c(-c2ccccc2)cc(-c2ccccc2)c(O)c1-c1ccccc1,-7.9,-1.5,74.4*,1.1,105.0,
COC(=O)C1=C(c2ccc(C(C)=O)cc2)C[C@@H]2CC[C@H]1N2C(=O)NCc1ccc2c(c1)OCO2,-14.7,-1.1,2.2,0.5,96.0,
Cc1cc(Cl)ccc1OCC(=O)O,55.6*,7.6,-0.7,-1.0,97.0,VLA-4 allo CP=-2.9
NCCc1cc(O)c(O)cc1O,·,-28.1,-5.9,11.1*!,102.0,
CCOC(=O)c1c(NC(=O)C(c2ccccc2)c2ccccc2)sc2c1C1CCN2CC1,-4.2,4.9,4.9,3.3,94.0,VLA-4 allo CP=-3.0
COc1cc(/C=C(/C)[N+](=O)[O-])ccc1OCc1ccccc1Cl,23.0,·,84.7*,·,88.0,
CN1C(=O)/C(=C/c2cccn2-c2ccc3ccccc3c2)C(=O)NC1=S,9.3,-2.5,98.5*,2.7,94.0,
CCC12CCN(CC3(O)CC3)C(Cc3ccc(O)cc31)C2(C)C (centres undefined),·,1.2,·,-0.7,·,
O=C1CC2OCC=C3CN4CC[C@]56c7ccccc7N1C5[C@H]2[C@H]3CC46 (some centres undefined),·,-3.9,·,·,·,
COC(=O)C1=C(c2ccc(Cl)c(C(F)(F)F)c2)C[C@@H]2CC[C@H]1N2C(=O)NCc1ccc2c(c1)OCO2,-2.2,2.2,76.1*,0.9,95.0,
Cc1cccc(CN2CCCN(Cc3ccc(Cl)cc3)S2(=O)=O)c1,44.7,8.1,-0.4,-0.8,97.0,VLA-4 allo CP=-1.2
CCOc1ccc(-c2cc(C)[n+](CCO)c(-c3ccc(OCC)cc3)c2)cc1,1.4,2.4,1.1,3.0,86.0,
O=C1CN(O)C(c2ccccc2)=c2cc(Cl)ccc2=N1,101.0*,2.0,0.0,-2.1,98.0,VLA-4 allo CP=-12.3
CCCCn1c(=O)c(C(=O)Nc2ccccc2C)c(O)c2ccccc21,-8.3,·,-1.6,·,96.0,
CCC(NC(=O)OCc1ccccc1)P(=O)(Oc1ccccc1)Oc1ccccc1 (centres undefined),·,-2.1,·,·,·,
CCOc1ccc(-n2c(-c3cccs3)nc3ccccc3c2=O)cc1,2.8,5.9,-0.4,-3.3,92.0,
O=C(NC(Cc1ccccc1)P(=O)(O)Oc1ccccc1)OCc1ccccc1 (centres undefined),·,-4.3,·,·,·,
Cc1cc(C)cc(N2C(=O)NC(=O)/C(=C\c3cccn3-c3ccc(Cl)cc3)C2=O)c1,16.6,-11.3,44.4,-0.9,99.0,
C/C1=C\[C@@H](C)C/C=C/[C@H]2[C@@H]3O[C@]3(C)[C@@H](C)[C@H]3[C@H](Cc4c[nH]c5ccccc45)NC(=O)[C@]32C(=O)/C=C/C(=O)[C@@H]1O,69.8*,·,45.0,·,91.0,VLA-4 allo CP=36.9
